Test results reported in PubChem BioAssay AID1530 (NMMLSC, 2009).
“And” between values parts separate entries of the source, which are not always exact repeats. Equal values may be shown once. In all, about 290,000 compounds went through this assay and about 1,000 (0.34%) were called active. The full list was thinned out, with actives kept by preference. Values without a mark were called inactive. Rule as the data show it: active = percent response above about 24% (passing the limit was not always enough); inactive = the rest.

The molecules below were run on MEKK2 (MAP3K2) mutant PB1 domain binding to MEK5, human (assay: MEK5 binding signal on mutant MEKK2 PB1, primary screen, biochemical, multiplex bead flow cytometry, Alexa488-MEK5 (AID 1530)). Settings: at 10 µM, stronger effect = higher value.

SMILES | percent response
Cc1c(CCOC(=O)CC23CC4CC(CC(C)(C4)C2)C3)sc[n+]1Cc1ccc([N+](=O)[O-])cc1 | 54% (active)
O=c1[nH]c(N2CCOCC2)nc2ccccc12 | 5%
CCSc1nc2sc3c(c2c(=O)n1-c1ccc(C)cc1)CCN(C)C3 | 3%
COc1ccc(CCNC(=O)C2CCCN2C(=O)Nc2ccccc2)cc1OC (stereo unspecified) | 5%
CN1CCN(/N=C/c2ccc(C#N)cc2)CC1 | 134% (active)
Cc1c(NC(=O)c2cc(-c3ccc(Br)cc3)on2)c(=O)n(-c2ccccc2)n1C | 4%
COc1ccc(CC(=O)Nc2cc(S(=O)(=O)N3CCCCC3)ccc2N2CCN(C)CC2)cc1 | -1%
CC(=O)c1ccc(S(=O)(=O)N2CCC3(CC2)OCCO3)cc1 | -1%
Cc1cc2oc(=O)cc(CN3CCN(S(=O)(=O)c4cccs4)CC3)c2cc1C(C)C | 0%
COc1cc(CNCc2ccc(OC)c3ccccc23)cc(OC)c1OC | 6%
CN1CCN(c2ccc(S(=O)(=O)N3CCCCC3)cc2NC(=O)Cc2ccccc2F)CC1 | 0%
CCN(CC(=O)Nc1ccc2c(c1)OCO2)S(=O)(=O)c1ccccc1 | -3%
COc1cccc2sc(N(CCCN(C)C)C(=O)CCS(=O)(=O)c3ccccc3)nc12 | 6%
Cc1cccc(S(=O)(=O)N2CN(CC3CCCO3)c3nc4ccccc4nc32)c1 (stereo unspecified) | 1%
CN(C)CCCNC(=S)N1CCC(c2nc3ccccc3[nH]2)CC1 | 4%
O=C(Nc1cccnc1)c1ccc(Cl)cc1[N+](=O)[O-] | 2%
Cc1ccc(NC(=O)CCNS(=O)(=O)c2ccc3c(c2)oc(=O)n3C)cc1C | 3%
CC1Sc2ccc(S(=O)(=O)CCC(=O)NCc3ccccc3Cl)cc2NC1=O (stereo unspecified) | 11%
CC(=O)Nc1ccc(Nc2c3ccccc3nc3ccccc23)cc1 | 3%

SMILES | percent response
O=C(CC1SCCNC1=O)Nc1ccc(Cl)c(Cl)c1 (stereo unspecified) | 174% (active)
CCOc1ccc2nc(N(CCCN(C)C)C(=O)c3ccc(C(=O)c4ccccc4)cc3)sc2c1 | 19%
CC1CCN(C(=O)CCc2nnc3ccc(NCc4ccco4)nn23)CC1 | 0%
CN1CCN(c2nc(Nc3ccc(O)cc3)nc3ccccc23)CC1 | 2%
COc1ccc(Br)cc1CN(C)CC(=O)Nc1cc(Cl)cc(Cl)c1 | 1%
COc1ccc(CCN(C)C(=O)C2CCCN(Cc3ccc(OC)c(OC)c3)C2)cc1OC (stereo unspecified) | 3% and 10%
CCCCCCCCCCOC(=O)Cn1c(COc2cccc(OC)c2)[n+](C)c2ccccc21 | 81% (active)
Cc1cccc(-c2nc3ccc(C(=O)NCCN4CCN(C)CC4)cc3nc2-c2cccc(C)c2)c1 | 34% (active)
O=S(=O)(NC1CCCCC1N1CCC(O)CC1)c1ccc(Cl)cc1 (stereo unspecified) | 2%
COc1ccc(-c2ccc(CNCCCN3CCOCC3)o2)cc1Cl | 2%
Cc1ccc(NC(=O)COC(=O)C2C3CC4OC(=O)C2C4C3)cc1Cl (stereo unspecified) | 5%
CCn1cc(CN2CCC(C(=O)Nc3cccc(-c4cccc(Cl)c4)c3)CC2)cn1 | 21%
CCOc1ccc(N(CC)S(=O)(=O)c2cccc3nsnc23)cc1 | 2%
O=C1N[C@H](Cc2ccccc2)C(=O)N[C@H]1Cc1cn(S(=O)(=O)c2ccccc2)c2ccccc12 | 2%
CN(C)CCCN(C(=O)c1ccc(S(=O)(=O)N2CCCc3ccccc32)cc1)c1nc2ccc(F)cc2s1 | 65% (active)
OC(CNCC1CCCO1)Cn1c2ccc(Br)cc2c2cc(Br)ccc21 (stereo unspecified) | 40% (active)
CCc1ccc2nc(N(CCCN(C)C)C(=O)c3ccc4c(c3)OCCO4)sc2c1 | 3%
CC(NS(=O)(=O)c1ccc(Br)cc1)C(=O)NCC1CCCO1 (stereo unspecified) | 4%
COCCCNC(=O)/C(C#N)=C/c1c(N2CCCCCC2)nc2ccccn2c1=O | 5%

SMILES | percent response
CN(C(=O)CN1C(=O)CCSc2ccc(S(=O)(=O)N3CCCC3)cc21)c1ccccc1 | 1%
O=C(CN(C(=O)CCC(=O)Nc1nccs1)c1ccc(F)cc1)NCc1ccc2c(c1)OCO2 | -3%
Cc1ccc(OCc2nc3ccccc3n2C)cc1 | -2%
COc1cccc(OCCCN2CCCCCC2)c1 | -3%
Cc1c(CCO)sc[n+]1CC(=O)OC12CC3CC(CC(C3)C1)C2 | 0%
CCCCCCCCCCOC(=O)Cn1c(COc2ccc(C)cc2)[n+](C)c2ccccc21 | 91% (active)
CC1CCC(NC(=O)c2ccc(N3CCCC3=O)cc2)CC1 (stereo unspecified) | 6%
Cc1ccc(NC(=O)COc2ccc(-n3ccnc3)cc2)cc1Cl | 27% (active)
COc1ccc(CCN2C(=O)C(C)=C(C)C2=O)cc1OC | 1%
CC(=O)c1ccc(S(=O)(=O)N2CCN(c3nc4c(C)c(C)ccc4cc3C#N)CC2)cc1 | 1%
O=C(CCCN1C(=O)/C(=C/c2ccco2)SC1=S)Nc1ccccc1 | 0%
O=C(Nc1ccc(Cl)cn1)c1cnn2cccnc12 | 26% (active)
COc1cccc(C2CC(c3cccs3)=NN2C(=O)CSC2=NCCS2)c1OC (stereo unspecified) | 5%
COC(=O)c1ccc(CNC(=O)C2CCC(=O)N(Cc3cccc(F)c3)C2)cc1 (stereo unspecified) | 4%
Cc1ccc(C(=O)NCCN2CCOCC2)cc1C | -1%
O=C(NCCCN1CCCCCC1)c1ccc(N2CCCC2=O)cc1 | 31% (active)
C/C(=N\NC(=O)c1ccoc1C)c1ccccc1O | 3%
CCCNC(=O)c1ccc(Cl)c(Cl)c1 | -1%
